From PubChem BioAssay AID2546 (National Center for Advancing Translational Sciences (NCATS), 2010)
In all, about 310,000 compounds went through this assay and about 11,000 (3.5%) were called active. Inconclusive results (about 8%) are left out. The call rests on the fitted dose curve; in most records, active means well fitted inhibition curve with a large enough effect; inconclusive means small, poorly fitted or top-dose-only effect, or effect the other way; inactive means flat fitted curve, though single readings scatter. Shown is part of a subset that was picked to be rich in actives. Entries that show only a call come without a potency.

Assay: VP16 counterscreen qHTS for inhibitors of ROR gamma transcriptional activity;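 further: Gal4-VP16 expression switched on by copper sulfate through the metallothionein promoter; nearly all actives have a fitted effect of over 50% in size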
Conditions: Drosophila S2 Gal4-VP16 UAS-luciferase, luminescence, 20 h; series mostly up to 53.6 µM
Potency means the concentration at half of the fitted maximal effect.

Row | SMILES | Potency
1 | CCCCn1c(=O)c(C(=O)Nc2ccccc2Cl)c(O)c2ccccc21 | inactive
2 | CCCCC/C=C\C/C=C\C/C=C\C=C\[C@H](CCCC(=O)O)OO | inactive
3 | C=CC#N | inactive
4 | ClC(Cl)=C(Cl)C(Cl)=C(Cl)Cl | inactive
5 | COc1cc2c(cc1OC)[C@@H]1C(=O)c3ccc(O)c(CC=C(C)C)c3OC1CO2 (stereo partly specified) | inactive
6 | COC(=O)c1ccc2[se]c(CC3CCCCC3)c(I)c2c1 | inactive
7 | N#CCCCl | inactive
8 | O=C(N/N=C/c1ccc([N+](=O)[O-])o1)c1cc([N+](=O)[O-])cc([N+](=O)[O-])c1O | inactive
9 | COc1ccccc1-c1[se]c2ccccc2c1I | inactive
10 | Cc1cccc(N2C(=O)NC(=O)/C(=C\c3cnn(-c4ccccc4)c3)C2=O)c1 | 12.6 µM (active)
11 | O=C(Nc1cccc(F)c1)N1CC[C@@]2(CCCN(C(=O)Oc3ccccc3)C2)C1 | inactive
12 | C/C(=C\C=C/[C@@H](C)C(=O)O)[C@H]1CN[C@H](C(=O)O)[C@@H]1CC(=O)O | inactive
13 | COC([CH2][Hg])CNC(=O)c1ccccc1OCC(=O)O (stereo unspecified) | inactive
14 | CCCCCCCCCCCCCC(=O)O[C@@H]1[C@@H](C)[C@@]2(O)[C@@H](C=C(CO)C[C@]3(O)C(=O)C(C)=C[C@@H]23)[C@@H]2C(C)(C)[C@]12OC(C)=O | inactive
15 | COc1cccc(-c2nc3ccc(N4CCN(C)CC4)cc3[nH]2)c1 | 2 µM (active)
16 | COc1cccc(N2C(=O)NC(=O)/C(=C\c3ccc([N+](=O)[O-])s3)C2=O)c1 | inactive
17 | c1ccc(CN2CC[C@@]3(CCCNC3)C2)cc1 | inactive
18 | CN1C2CC3CC1C(O3)C2O (stereo unspecified) | inactive
19 | CCCCCCCCc1[se]c2ccccc2c1Br | inactive
20 | CCC(C)C(=O)O[C@@H]1C[C@@]2(C)C(c3ccoc3)OC(=O)CC23OC2(C)O[C@@]14[C@@]1(C)C(CC(=O)OC)C5(C)CC1(O)C(O)(C5OC(=O)C1(C)OC1C)C(OC(C)=O)[C@@]34O2 (stereo partly specified) | inactive
21 | COC1CC(OC2CC[C@@]3(C=O)C4CC[C@]5(C)C(C6=CC(=O)OC6)CC[C@@]5(O)C4CC[C@]3(O)C2)OC(C)C1O (stereo partly specified) | inactive
22 | Cc1nc2ccccn2c1P(=S)(N1CCCCC1)N1CCCCC1 | 11.2 µM (active)
23 | O=P1(Oc2ccccc2)CC(O)C(O)C(COCc2ccccc2)O1 (stereo unspecified) | inactive
24 | CCN(CC)c1nc(C)cc(OP(=S)(OC)OC)n1 | inactive
25 | c1csc(CN2CCCC3(CCNCC3)C2)n1 | inactive
26 | C[C@@H]1C[C@H]2CC[C@H](O2)[C@H](C)C(=O)O[C@@H](C)C[C@@H]2CC[C@@H](O2)[C@@H](C)C(=O)O[C@H](C)C[C@H]2CC[C@H](O2)[C@H](C)C(=O)O[C@@H](C)C[C@@H]2CC[C@@H](O2)[C@@H](C)C(=O)O1 | 1 µM (active)
